Laboratory results as given in PubChem BioAssay (NCI).
Compounds without any hit were thinned out: in the full panel of roughly 83,000, 20% have a hit.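 Activity criterion: percent growth below 10, measured after cells in 96-well plates were exposed to a single compound concentration for 48 hours.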 The source made the active and inactive calls.

Key:
Test in all cases: NCI-60 one-dose screen, 48 h (100 = growth as untreated, 0 = no growth, -100 = all killed)
Conditions in all cases: 10 µM unless noted
RPMI-8226 leukemia = system: RPMI-8226 leukemia
OVCAR-8 ovarian = system: OVCAR-8 ovarian
OVCAR-5 ovarian = system: OVCAR-5 ovarian
OVCAR-4 ovarian = system: OVCAR-4 ovarian
SK-OV-3 ovarian = system: SK-OV-3 ovarian
IGROV1 ovarian = system: IGROV1 ovarian
OVCAR-3 ovarian = system: OVCAR-3 ovarian
HS 578T breast = system: HS 578T breast
NCI/ADR-RES ovarian = system: NCI/ADR-RES ovarian
T-47D breast = system: T-47D breast
BT-549 breast = system: BT-549 breast
MDA-MB-435 melanoma = system: MDA-MB-435 melanoma
SW-620 colon = system: SW-620 colon
MCF7 breast = system: MCF7 breast
HCT-116 colon = system: HCT-116 colon
HCC-2998 colon = system: HCC-2998 colon
KM12 colon = system: KM12 colon

Measured: growth

O=S(=O)(Nc1ccc(Cl)c(F)c1)c1ccc(-c2cnc(C3CC3)o2)cc1
inactive: RPMI-8226 leukemia 21.2% | OVCAR-8 ovarian 24.5% | OVCAR-5 ovarian 35.8% | OVCAR-4 ovarian 49.1% | SK-OV-3 ovarian 36.3% | IGROV1 ovarian 27.4% | HS 578T breast 16.1% | T-47D breast 27.8% | BT-549 breast 27.5% | SW-620 colon 17.9% | MCF7 breast 13% | HCT-116 colon 23.1% | HCC-2998 colon 41.5% | KM12 colon 38.4%
active: OVCAR-3 ovarian -6.7% | NCI/ADR-RES ovarian -20.8% | MDA-MB-435 melanoma 3.28%

O=S(=O)(Nc1ccc(I)cc1F)c1ccc(-c2cnc(C3CC3)o2)cc1
inactive: RPMI-8226 leukemia 71.1% | OVCAR-8 ovarian 70% | OVCAR-5 ovarian 88.2% | OVCAR-4 ovarian 60.5% | SK-OV-3 ovarian 71.5% | IGROV1 ovarian 45.4% | OVCAR-3 ovarian 16.1% | HS 578T breast 35.2% | NCI/ADR-RES ovarian 28% | T-47D breast 52% | BT-549 breast 45.7% | SW-620 colon 27.2% | MCF7 breast 27.9% | HCT-116 colon 40.8% | HCC-2998 colon 76.9% | KM12 colon 52.9%
active: MDA-MB-435 melanoma 2.11%

CCOC(=O)c1cc(C(=O)c2ccc(O)c(O)c2)n2ccc(-c3ccn4c(C(=O)c5ccc(O)c(O)c5)cc(C(=O)OCC)c4c3)cc12
inactive: RPMI-8226 leukemia 74.4% | OVCAR-8 ovarian 91.4% | OVCAR-5 ovarian 121% | OVCAR-4 ovarian 86.5% | SK-OV-3 ovarian 100% | IGROV1 ovarian 87.4% | OVCAR-3 ovarian 101% | HS 578T breast 85.8% | NCI/ADR-RES ovarian 102% | T-47D breast 77.4% | BT-549 breast 96% | MDA-MB-435 melanoma 99.9% | SW-620 colon 96.1% | MCF7 breast 99.1% | HCT-116 colon 98.2% | HCC-2998 colon 104% | KM12 colon 97%

C=CC(=O)Nc1cccc(-c2nc(SC)nc(NCc3ccccc3)c2C#N)c1
inactive: RPMI-8226 leukemia 38.5% | OVCAR-8 ovarian 39.8% | OVCAR-5 ovarian 85.4% | OVCAR-4 ovarian 48.5% | SK-OV-3 ovarian 72.2% | IGROV1 ovarian 57.3% | OVCAR-3 ovarian 48.4% | HS 578T breast 51.8% | NCI/ADR-RES ovarian 48.3% | T-47D breast 28.5% | BT-549 breast 44.3% | MDA-MB-435 melanoma 62% | SW-620 colon 89% | MCF7 breast 47.2% | HCT-116 colon 55.1% | HCC-2998 colon 84.7% | KM12 colon 89.2%

CC1=NN(c2nc(-c3ccc(Cl)cc3)c(C#N)c(N3CCOCC3)n2)C(=O)C1
inactive: RPMI-8226 leukemia 57.1% | OVCAR-8 ovarian 99.3% | OVCAR-5 ovarian 97.3% | OVCAR-4 ovarian 51.5% | SK-OV-3 ovarian 86.6% | IGROV1 ovarian 81% | OVCAR-3 ovarian 50.2% | HS 578T breast 54.6% | NCI/ADR-RES ovarian 96.1% | T-47D breast 93.3% | BT-549 breast 66.1% | MDA-MB-435 melanoma 87.8% | SW-620 colon 85.2% | MCF7 breast 94.4% | HCT-116 colon 94.3% | HCC-2998 colon 98.5% | KM12 colon 99.7%

CC[C@@H]1O[C@H](O[C@@H](c2cnc[nH]2)[C@H](NC(=O)c2nc([C@H](CC(N)=O)NC[C@@H](N)C(N)=O)nc(N)c2C)C(=O)N[C@H](C)[C@H](O)[C@H](C)C(=O)N[C@@H](C(=O)NCCc2nc(-c3nc(C(=O)NCCCCN=C(N)N)cs3)cs2)[C@@H](C)O)[C@H](O[C@@H]2O[C@H](CO)[C@H](O)[C@H](OC(N)=O)[C@@H]2O)[C@H](C)[C@@H]1C
inactive: RPMI-8226 leukemia 73% | OVCAR-8 ovarian 47.2% | OVCAR-5 ovarian 59.5% | OVCAR-4 ovarian 85.6% | SK-OV-3 ovarian 41.8% | IGROV1 ovarian 45.5% | OVCAR-3 ovarian 60.8% | HS 578T breast 38.8% | NCI/ADR-RES ovarian 20.1% | T-47D breast 57.4% | BT-549 breast 78.3% | MDA-MB-435 melanoma 81.9% | SW-620 colon 68.1% | HCT-116 colon 37% | HCC-2998 colon 69.7% | KM12 colon 57.9%

CC[C@@H](C(=O)[C@@H](C)[C@@H](O)[C@H](C)[C@@H]1O[C@@H]([C@@H](CC)C(=O)O)CC[C@@H]1C)[C@H]1OC2(C=C[C@@H](O)[C@]3(CC[C@@](C)([C@H]4CC[C@](O)(CC)[C@H](C)O4)O3)O2)[C@H](C)C[C@@H]1C (some centres not stated)
inactive: OVCAR-8 ovarian 31.9% | OVCAR-5 ovarian 57.7% | OVCAR-4 ovarian 35.8% | SK-OV-3 ovarian 30.2% | IGROV1 ovarian 40.2% | OVCAR-3 ovarian 14.6% | HS 578T breast 30% | NCI/ADR-RES ovarian 29.6% | T-47D breast 27.2% | SW-620 colon 16.2% | HCT-116 colon 12% | HCC-2998 colon 10.7% | KM12 colon 12.2%
active: RPMI-8226 leukemia -36.1% | BT-549 breast -12.3% | MDA-MB-435 melanoma -76.2%

Cn1c(O)c(N=NC(=O)c2cc(-c3ccccc3)on2)c2ccccc21
inactive: RPMI-8226 leukemia 115% | OVCAR-8 ovarian 104% | OVCAR-5 ovarian 102% | OVCAR-4 ovarian 95.7% | SK-OV-3 ovarian 108% | IGROV1 ovarian 102% | OVCAR-3 ovarian 115% | HS 578T breast 96.2% | NCI/ADR-RES ovarian 94.9% | T-47D breast 101% | BT-549 breast 103% | MDA-MB-435 melanoma 95.3% | SW-620 colon 105% | MCF7 breast 77.5% | HCT-116 colon 98.9% | HCC-2998 colon 102% | KM12 colon 101%

CC[C@H]1OC(=O)[C@H](C)[C@@H](O[C@H]2C[C@@](C)(OC)[C@@H](O)[C@H](C)O2)[C@H](C)[C@@H](O[C@@H]2O[C@H](C)C[C@H](N(C)C)[C@H]2O)[C@](C)(O)C[C@H](C)CN(C)[C@H](C)[C@@H](O)[C@]1(C)O
active: HS 578T breast -29.8%
inactive: RPMI-8226 leukemia 107% | OVCAR-8 ovarian 115% | OVCAR-5 ovarian 100% | OVCAR-4 ovarian 108% | SK-OV-3 ovarian 97.4% | IGROV1 ovarian 98.3% | OVCAR-3 ovarian 96% | NCI/ADR-RES ovarian 95.2% | T-47D breast 108% | BT-549 breast 98.4% | MDA-MB-435 melanoma 96.9% | SW-620 colon 84.2% | HCT-116 colon 90.3% | HCC-2998 colon 95.9% | KM12 colon 95.4%

O=C1NC(=S)N[C@H]1CC(=O)n1cnc2ccccc21
inactive: RPMI-8226 leukemia 115% | OVCAR-8 ovarian 104% | OVCAR-5 ovarian 100% | OVCAR-4 ovarian 107% | SK-OV-3 ovarian 111% | IGROV1 ovarian 96.5% | OVCAR-3 ovarian 110% | HS 578T breast 99.1% | NCI/ADR-RES ovarian 96.5% | T-47D breast 99.6% | BT-549 breast 102% | MDA-MB-435 melanoma 105% | SW-620 colon 97.2% | MCF7 breast 68.7% | HCT-116 colon 104% | HCC-2998 colon 103% | KM12 colon 100%

O=c1c(F)cn(Cc2ccccc2CCl)c(=O)n1Cc1ccccc1CCl
inactive: SK-OV-3 ovarian 10.3%
active: RPMI-8226 leukemia -48.6% | OVCAR-8 ovarian -20.3% | OVCAR-5 ovarian -76.8% | OVCAR-4 ovarian -15.3% | IGROV1 ovarian -37.3% | OVCAR-3 ovarian -44.6% | HS 578T breast -3.05% | NCI/ADR-RES ovarian -9.91% | T-47D breast -49.5% | BT-549 breast -73.9% | MDA-MB-435 melanoma -67.1% | SW-620 colon -74.6% | MCF7 breast -47.7% | HCT-116 colon -56.9% | KM12 colon -16.2%

COc1ccc(Nc2c3c4c(cccc4[nH]c2=O)C(=O)c2ccccc2-3)cc1
inactive: OVCAR-8 ovarian 13.1% | OVCAR-5 ovarian 24.1% | OVCAR-4 ovarian 58.4% | T-47D breast 75.6% | SW-620 colon 19%
active: RPMI-8226 leukemia 5.52% | SK-OV-3 ovarian -5.92% | IGROV1 ovarian -11.9% | OVCAR-3 ovarian -39% | HS 578T breast -12.4% | NCI/ADR-RES ovarian 0.0341% | BT-549 breast 6.53% | MDA-MB-435 melanoma -52.4% | MCF7 breast 0.568% | HCT-116 colon 4.08% | HCC-2998 colon -5.28% | KM12 colon -36.2%

c1ccc(CCNc2ncnc3[nH]ncc23)cc1
inactive: RPMI-8226 leukemia 67% | OVCAR-8 ovarian 95% | OVCAR-5 ovarian 82.5% | OVCAR-4 ovarian 81.1% | SK-OV-3 ovarian 109% | IGROV1 ovarian 83.5% | OVCAR-3 ovarian 108% | HS 578T breast 66.3% | NCI/ADR-RES ovarian 97.9% | T-47D breast 79.3% | BT-549 breast 97.7% | MDA-MB-435 melanoma 112% | SW-620 colon 113% | MCF7 breast 130% | HCT-116 colon 98.3% | HCC-2998 colon 115% | KM12 colon 109%

COc1cccc2c1C(=O)c1c(O)c3c(c(O)c1C2=O)C[C@](O)(C(=O)CO)C[C@H]3O[C@@H]1C[C@@H](NC(=O)CCCCCN(C)C2(c3ccc(F)cc3)CC3CCC2C3)[C@H](O)[C@@H](C)O1 (some centres not stated)
active: RPMI-8226 leukemia -35.4% | OVCAR-5 ovarian -51.6% | OVCAR-4 ovarian 0.206% | OVCAR-3 ovarian 5.02% | MDA-MB-435 melanoma -17.9% | SW-620 colon -74.9% | MCF7 breast -46.2% | HCT-116 colon -91.8% | KM12 colon -68.5%
inactive: OVCAR-8 ovarian 21.5% | SK-OV-3 ovarian 79.5% | IGROV1 ovarian 56% | HS 578T breast 57.6% | NCI/ADR-RES ovarian 80.2% | T-47D breast 86.3% | BT-549 breast 52%

COc1ccc(-c2nnc(SCC(=O)c3ccc(Cl)cc3)o2)cc1
inactive: RPMI-8226 leukemia 101% | OVCAR-8 ovarian 99% | OVCAR-5 ovarian 93.3% | OVCAR-4 ovarian 98% | SK-OV-3 ovarian 104% | IGROV1 ovarian 105% | OVCAR-3 ovarian 103% | HS 578T breast 109% | NCI/ADR-RES ovarian 95.6% | T-47D breast 89.6% | BT-549 breast 105% | MDA-MB-435 melanoma 108% | SW-620 colon 107% | MCF7 breast 108% | HCT-116 colon 107% | KM12 colon 102%

Cc1oc(-c2ccc(Cl)cc2Cl)cc1C(=O)Nc1nccs1
active: OVCAR-4 ovarian 7.78%
inactive: RPMI-8226 leukemia 98.4% | OVCAR-8 ovarian 80% | OVCAR-5 ovarian 83.1% | SK-OV-3 ovarian 89.8% | IGROV1 ovarian 81.6% | OVCAR-3 ovarian 101% | HS 578T breast 77.1% | NCI/ADR-RES ovarian 89.6% | T-47D breast 70.3% | BT-549 breast 107% | MDA-MB-435 melanoma 100% | SW-620 colon 94.4% | MCF7 breast 60.8% | HCT-116 colon 67.2% | HCC-2998 colon 109% | KM12 colon 98.7%

CCCSc1ccc2nc(NC(=O)OC)[nH]c2c1
active: SK-OV-3 ovarian 6.85% | OVCAR-3 ovarian -32.1% | NCI/ADR-RES ovarian -8.18% | MDA-MB-435 melanoma -51% | HCC-2998 colon -4.45%
inactive: RPMI-8226 leukemia 14.4% | OVCAR-8 ovarian 17.1% | OVCAR-5 ovarian 34.2% | OVCAR-4 ovarian 48.9% | IGROV1 ovarian 45.3% | HS 578T breast 21.2% | T-47D breast 57.4% | BT-549 breast 45.5% | SW-620 colon 24% | HCT-116 colon 15.5% | KM12 colon 14%
